Assays:
Experiment in all cases: PBM binding z-score (relative to random genomic background probes); higher = stronger binding; sequences stand for … in GC…GCGATTGACAGCGTAGAATGAAGG
[1] = tested on: FXR:RXRa (NR concentration 270 nM, RXRa partner concentration 90 nM)
Summary of the method: (§1)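 Antibodies against each partner of ligand-free nuclear receptor dimers (one per run) detected binding on custom Agilent 4×180K protein-binding microarrays after 1 h incubation. The double-stranded probes had 34-nt variable regions carrying direct-repeat seeds, single-nucleotide variants, half-site ablations and random human genomic background sequences. Binding z-scores, from regression-normalized fluorescence, use the random background probes as reference.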

[2] = tested on: LXRa:RXRa (NR concentration 270 nM, RXRa partner concentration 90 nM)
Summary of the method: as §1

[3] = tested on: LXRa homodimer (NR concentration 270 nM)
Summary of the method: as §1

[4] = tested on: LXRb:RXRa (NR concentration 270 nM, RXRa partner concentration 90 nM)
Summary of the method: as §1

[5] = tested on: LXRb homodimer (NR concentration 270 nM)
Summary of the method: as §1

[6] = tested on: PPARa:RXRa (NR concentration 270 nM, RXRa partner concentration 90 nM)
Summary of the method: as §1

[7] = tested on: PPARg:RXRa (NR concentration 180 nM, RXRa partner concentration 90 nM)
Summary of the method: as §1

[8] = tested on: PPARg:RXRa 270nM:90nM, anti-RXR (NR concentration 270 nM, RXRa partner concentration 90 nM)
Summary of the method: as §1

[9] = tested on: PPARg:RXRa 30nM:10nM, anti-RXR (NR concentration 30 nM, RXRa partner concentration 10 nM)
Summary of the method: as §1

[10] = tested on: PPARg:RXRa 90nM:30nM, anti-RXR (NR concentration 90 nM, RXRa partner concentration 30 nM)
Summary of the method: as §1

Row | Sequence | PBM binding z-score [1] | PBM binding z-score [2] | PBM binding z-score [3] | PBM binding z-score [4] | PBM binding z-score [5] | PBM binding z-score [6] | PBM binding z-score [7] | PBM binding z-score [8] | PBM binding z-score [9] | PBM binding z-score [10]
1 | TCTTGTAGATCAATCAGGTTAAGAAAGCCTGAGT | 0.77 | 0.362 | 0.00408 | 0.532 | 0.279 | 0.703 | -0.495 | 1.31 | 2.82 | 2.3
2 | AGTCAAAGTTCAGTACGAGGTAACGTAAAGCACG | 3.32 | 3.34 | 1.28 | 1.83 | 0.584 | 2.76 | 3.76 | 4.15 | 1.8 | 2.93
3 | GCATATAGGTAATACAAGGTGGAAGTCCGATTGT | 0.184 | 0.265 | -0.224 | -0.272 | -0.619 | 0.775 | 0.978 | 0.953 | 0.435 | 0.586
4 | CAAACTCGGTCACCGGAAGGTCAAAGTCCGCATG | 4.53 | 5.04 | 4.93 | 3.86 | 1.28 | 4.39 | 3.62 | 4.26 | 1.23 | 3.26
5 | GCATATAGGTAATACAAAGTGAAAGTCCGATTGT | -0.614 | -0.368 | -0.219 | -0.304 | -0.361 | 0.632 | 1.12 | 0.884 | 0.583 | 0.849
6 | CCGCGGAGGACAACAGGAGGTCAGAGCTGCCAGA | 1.23 | 2.08 | 1.98 | 1.49 | -0.659 | 2.17 | 0.34 | 0.0732 | -0.523 | -0.778
7 | TCAGACAGGTGTAGGTAACTCAGGTACGCAGTCG | 0.401 | 1.02 | 0.205 | 0.34 | -0.0818 | 0.643 | 0.472 | 1.78 | 3.54 | 2.76
8 | TAGCCTAGGTCCTGGGCCAGTATACCACGCGAAC | -0.638 | -1.08 | -0.796 | -0.85 | -1.45 | -0.439 | -0.0172 | -0.469 | -1.04 | -0.662
9 | CGTCCAAGGTCATGGTCAGTGAAAGAGACTCGAA | 6.75 | 5.27 | 0.622 | 4.03 | 0.455 | 5.74 | 5.32 | 5.75 | 2 | 4.28
10 | ATCTCTAGGTAACGATAGTTCAGTGAATGCAAAT | 0.157 | 4.89 | 0.491 | 1.33 | 0.408 | 0.791 | 0.696 | 0.807 | 0.214 | 0.514
11 | ACAGACAGGTGATGAAGGTACCTCAGGCTATCAT | -0.309 | -0.187 | -0.266 | -0.411 | -0.507 | -0.132 | 0.682 | -0.0814 | 0.3 | -0.00206
12 | TGAATGAGGTTAAGGATCAGGGAACGTGGCGTCG | 1.99 | 1.74 | -0.343 | 1.01 | 0.386 | 3.28 | 3.12 | 4.57 | 2.71 | 4.12
13 | CTCGAAAGGTCGTGCTCAGGTGAGCATACCAAAC | 5.82 | 4.04 | -0.293 | 3.23 | 0.516 | 4.76 | 3.03 | 4.08 | 1.02 | 2.96
14 | GCTATTAGTTGAATGGGCAACCGAATGATTCTCG | -0.277 | -0.309 | -0.219 | -0.351 | -0.317 | -0.737 | 0.129 | -0.166 | -0.146 | 0.0794
15 | TCATATAGGTATAAGGTGAAAGTCGGTGTGGTAA | 1.55 | 1.21 | 0.319 | 1.37 | 0.352 | 3.14 | 3.92 | 5.38 | 5.06 | 5.68
16 | ACCAGTTGGTCAGCTGAGGTCACACACAATTCGG | 4.09 | 3.33 | 2.22 | 3.21 | 0.296 | 3.54 | 1.58 | 2.14 | 0.389 | 1.17
17 | CCGAGTAGGTTATGGGCCATTCAGGCAACGGTGA | -0.39 | 0.176 | -0.0661 | -0.0151 | -0.497 | 1.58 | 2.14 | 3.47 | 1.22 | 3.06
18 | ATATGTAGGTTACATCCGGGGCATTCAGGCTATG | 0.427 | 2.23 | 0.412 | 1.16 | 1.07 | 3.19 | 5.17 | 4.28 | 1.77 | 3.18
19 | GCAGACAGGTGAAACGCAGGTACCTCAGGGTGGC | -0.505 | -0.351 | -1.08 | -0.737 | -1.1 | 0.616 | 0.419 | -0.439 | -0.666 | -0.889
20 | ATCACTAGGTAAAGTTCAGTGAAAGATCGATAGA | 0.984 | 1.7 | 1.43 | 1.17 | 0.688 | 2.22 | 2.59 | 3.38 | 1.45 | 2.7
21 | CCTACTGGCCCATTCAGAGGTCATTGATCATATG | 2.81 | 4.4 | 6.69 | 3.76 | 0.83 | 3.28 | 0.571 | 1.44 | 0.377 | 1.09
22 | TCTAGTTGTTCAAAGGTCACACACTCGAAATGCG | 5.39 | 5.85 | 4.39 | 5.41 | 1.92 | 5.76 | 7.52 | 7.68 | 6.77 | 8.74

Row | Sequence | PBM binding z-score [1] | PBM binding z-score [2] | PBM binding z-score [3] | PBM binding z-score [4] | PBM binding z-score [5] | PBM binding z-score [6] | PBM binding z-score [7] | PBM binding z-score [8] | PBM binding z-score [9] | PBM binding z-score [10]
23 | ATCGAAAGCTCGACGAGGTGAGTATACACCGTTT | -0.406 | -0.524 | -0.742 | -0.456 | -0.163 | -0.348 | 0.614 | -0.448 | 0.105 | -0.367
24 | CCTGCTAGGTAATGGTCAGCTAATCTACAGTATG | -0.151 | -0.438 | -0.575 | -0.764 | -0.48 | -0.344 | -0.182 | -0.104 | -0.225 | -0.424
25 | CCTACTGGGCCAATCAGAGGTCATTGATCATATG | 2.78 | 4.24 | 7.72 | 3.78 | 0.545 | 3.87 | 2.45 | 3.15 | 1.12 | 2.29
26 | AGAACGAGGGCAATGAGCTGATAGCACGGGTGGC | 0.394 | 0.368 | -0.433 | -0.35 | -0.559 | 1.4 | 1.29 | 0.822 | -0.0771 | 0.27
27 | CCTTACGGGTCACGAAGTTATAGCACGACGAGCG | 6.04 | 3.71 | -0.266 | 3.39 | -0.139 | 5.75 | 6.25 | 5.64 | 2.5 | 4.43
28 | AGATTGAGGTTATTAAGATCAGGGAATTGCGGTC | 1.61 | 1.28 | 0.39 | 1.32 | 0.271 | 2.42 | 1.08 | 1.65 | 0.461 | 1.17
29 | ATATGTAGGTTTGCTGGGGTCATTCAGACTAGGC | 3.58 | 3.85 | 1.58 | 4.47 | 1.4 | 4.53 | 2.69 | 3.1 | 0.969 | 2.19
30 | ACAGACAGGTGATGAAGGTAAGTCAGGCTATCAT | -0.11 | -0.19 | -0.349 | -0.143 | -0.155 | 0.0808 | 0.554 | -0.245 | -0.266 | -0.536
31 | TATACAGGGTAAAAGGCCAGAGTACGAATGTCGA | 0.526 | 0.732 | 0.094 | 0.483 | 0.559 | 2.02 | 3.63 | 4.11 | 2.26 | 3.82
32 | CGTCCAAAGTCAGAGAGGTCAGTGAATGCCGAGT | 1.93 | 2.04 | 1.25 | 1.98 | 0.362 | 2.51 | 0.249 | 0.942 | -0.0025 | 0.475
33 | AGAATGCGGTTACCAAAGATCAGGGAAACGCTTG | -0.546 | 1.96 | -0.607 | -0.204 | -0.992 | 0.0564 | 0.562 | 0.104 | -0.151 | -0.17
34 | ATATGTAGGTTAGCTGGGGACATTCAGACTAGGC | 1.86 | 1.8 | 0.679 | 1.14 | 0.544 | 2.64 | 3.46 | 2.89 | 1.12 | 2.16
35 | AGAATGAGGTTATTAAGATGAGGGAATTGCGGTC | 1.61 | 1.5 | 0.433 | 1.3 | 0.12 | 2.54 | 1.22 | 1.46 | 0.735 | 1.12
36 | TCTCGGAGGATACGAAAGGTCAGAGCTCGACATC | 2.69 | 4.17 | 2.95 | 3.22 | -0.148 | 3.68 | 1.75 | 3.37 | 2.63 | 3.04
37 | ATTAGTTGGTCAGCTGAGGTCACACACAATTCGG | 3.77 | 3.68 | 3.19 | 3.95 | 1.13 | 3.96 | 2.32 | 2.81 | 1.44 | 2.13
38 | CCTCGGAGGGCAGAAGGTCAGAGCTGTCCGCTTT | 1.58 | 1.92 | -0.356 | 1.12 | -1.06 | 2.48 | 0.613 | 2.48 | -0.473 | 1.44
39 | ACTAGCAGGCCAAGTTTGGGTCTCTCAAACAAAG | -0.742 | -0.825 | -0.773 | -0.616 | -0.908 | -0.417 | -0.897 | -0.524 | -1.1 | -0.853
40 | CGAGACAGGTGAGAAGGTAACTCAGCCTCGATTA | -0.0468 | -0.124 | -0.337 | -0.343 | -0.761 | 0.591 | 0.452 | 0.452 | -0.196 | 0.138
41 | AGAACGAGGCCAATGAGTTGATAGCACGGGTGGC | -0.177 | -0.455 | -0.576 | -0.817 | -0.913 | 0.0353 | 0.81 | -0.06 | -0.388 | 0.093
42 | TTACGAAGGTGAGCTGAGGTCGTTGATCCAACTC | 2.65 | 1.46 | -0.333 | 0.8 | -0.914 | 1.52 | 0.0154 | 0.637 | -0.115 | 0.0816
43 | GGTCGGAGGACAAGGTCAGAGCTTTGTCCGTAGA | 2.18 | 1.7 | -0.109 | 1.42 | -0.689 | 2.43 | 0.581 | 1.58 | -0.506 | 0.714
44 | CAAACTAGGTCACAGAGGTCAAAGTGCGTGCGTA | 7.35 | 6.76 | 7.05 | 6.54 | 2.29 | 6.71 | 10.1 | 8.21 | 6.64 | 8.45

Source: the supplement of paper PMC6555819
